nsP2pro inh: inhibitors of chikungunya virus nsP2 protease; Q8JUX6; FRET peptide cleavage, nsP2pro, fluorescence 1 h; Potency, µM (series often up to 24.9 µM), without a hit: at the top dose activity change, negative = inhibition, actives largely listed as inhibitors; 31,000 tested, 1.1% active; further: nearly all actives have a fitted effect of over 60% in size
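FRET cleavage of 2.5 uM peptide 2 by 150 nM CHIKV protease domain at pH 8.0 (Tris, Tween 20). Compounds at 7 concentrations (up to 25 uM) preincubated 15 min. Fluorescence read after 1 h at room temperature.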
nsP2 cell sec: inhibits CHIKV nsP2 protease in cells | cell-based CHIKV nsP2 protease reporter assay | Potency, µM (top dose mostly 51.1 µM), without a hit: at the highest dose activity change, negative = inhibition, usual class: inhibitors | shares compounds with nsP2pro inh | 450 tested, 10% active; further: nearly all actives have a fitted effect of over 70% in size
NSP2 full ctr: full-length CHIKV NSP2 protease inhibition, selectivity; shares compounds with nsP2pro inh; Full-length CHIKV NSP2 protease enzymatic counterscreen; 410 tested, 39% active; Potency, µM (doses to about 50.7 µM), for inactives: at the top dose activity change, negative = inhibition, hits mostly inhibitors; further: nearly all actives have a fitted effect of over 65% in size
Furin counter: human furin inhibition, counterscreen for nsP2pro inhibitors; Recombinant human furin enzymatic counterscreen, fluorogenic substrate; AID 1964102; 410 tested, 6% active; Potency, µM (titrated, usually from 50.6 µM), for inactives: at the top dose activity change, negative = inhibition, actives largely listed as inhibitors; shares compounds with nsP2pro inh
nsP2 NS23 pep: blocks CHIKV nsP2 protease cleavage of endogenous NS2/3 peptide; Purified CHIKV nsP2 protease, endogenous NS2/3 peptide cleavage; Potency, µM (highest dose often 51 µM), inactives show at the highest dose activity change, negative = inhibition, usual class: inhibitors; 410 tested, 34% active; shares compounds with nsP2pro inh; further: nearly all actives have a fitted effect of over 55% in size
Papain cs: papain protease inhibition, counterscreen for nsP2pro inhibitors. shares compounds with nsP2pro inh. purified papain protease activity, enzymatic inhibition. Potency, µM (titrated, usually from 51 µM), for inactives: at the highest dose activity change, negative = inhibition, usual class: inhibitors. 410 tested, 5% active. AID 1964104
Target sequence (P00784 whole entry, looked up): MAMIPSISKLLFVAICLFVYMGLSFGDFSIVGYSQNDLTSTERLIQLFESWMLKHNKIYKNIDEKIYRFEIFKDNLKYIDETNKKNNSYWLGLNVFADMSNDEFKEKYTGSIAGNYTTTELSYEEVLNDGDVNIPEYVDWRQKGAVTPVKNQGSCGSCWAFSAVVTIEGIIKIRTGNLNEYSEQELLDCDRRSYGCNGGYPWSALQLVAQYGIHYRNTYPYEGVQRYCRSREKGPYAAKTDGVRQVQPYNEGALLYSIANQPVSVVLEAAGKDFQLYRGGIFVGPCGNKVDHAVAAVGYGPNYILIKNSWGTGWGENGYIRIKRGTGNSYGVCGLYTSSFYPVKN
nsP2pro conf qHTS: CHIKV nsP2 protease inhibition, confirmatory qHTS | shares compounds with nsP2pro inh | CHIKV nsP2 protease enzymatic activity, qHTS | Potency, µM (series often up to 25.5 µM), for inactives: at the highest dose activity change, negative = inhibition, most hits filed as inhibitors | 410 tested, 43% active | AID 1964105; further: nearly all actives have a fitted effect of over 75% in size
HCV NS3 4A cs: selectivity counter-screen for CHIKV nsP2 protease inhibitors: HCV NS3/4A; shares compounds with nsP2pro inh; HCV NS3/4A protease biochemical counterscreen; Potency, µM (top dose mostly 50.9 µM), actives largely listed as inhibitors; 410 tested, 20% active; AID 1964106; further: nearly all actives have a fitted effect of over 55% in size
An asterisk follows results filed as active; i = inactive; ? = inconclusive; / = no result shown; ! = repeats disagree; [ ] = dose if it differs, or a comment. The sample as a whole holds a higher share of hits than the screen did. The call rests on the fitted dose curve. On the % scale 0 is the no-effect control and ±100 the full control effect; potency means the concentration at half of the fitted maximal effect.

SMILES | nsP2pro inh | nsP2 cell sec | others
Cc1ccnc(NC(=S)N2CC[C@@H](Nc3cccc(C(F)(F)F)c3)C2)c1 | 4.1% | /
O=S(=O)(Nc1ccccc1F)c1ccc(O)c2ncccc12 | i | /
O=C(Nc1cccc(C(F)(F)F)c1)c1cnn(-c2cccc(F)c2)c1C1CCNCC1 | 8.91µM* | 113.7% | NSP2 full ctr=11.6µM*;Furin counter=-7.0%;nsP2 NS23 pep=?;Papain cs=2.5%;nsP2pro conf qHTS=?;HCV NS3 4A cs=7.3µM*
CN(CC(=O)N(Cc1ccc(C2CCCCC2)cc1)c1ccc(C(=O)O)cc1)S(=O)(=O)c1c(F)c(F)c(F)c(F)c1F | 124.4% | /
COc1cccc(N2CCN(C(=O)CCn3ccn4nc5c(c4c3=O)CCCC5)CC2)c1 | 3.6% | /
N#Cc1ccc(NS(=O)(=O)c2ccc(NC(=O)Cc3ccc(F)c(Cl)c3)cc2)cc1 | -12.8% | /
CC(C)C[C@H](NC(=O)CNC(=O)OCc1ccccc1)C(=O)N[C@@H](Cc1ccccc1)C(=O)CCl | -24.9% | /
Fc1cccc(Br)c1NC1=NCCN1 | -3.0% | /
[O-][n+]1ccccc1SSc1cccc[n+]1[O-] | 2.71µM* | ? | NSP2 full ctr=8.19µM*;Furin counter=-12.1%;nsP2 NS23 pep=9.19µM*;Papain cs=1.7%;nsP2pro conf qHTS=1.59µM*;HCV NS3 4A cs=i
CCCc1[nH]nc2c1C(c1cc(Cl)cc(Cl)c1O)C(C#N)=C(N)O2 (stereo not drawn) | 12.5% | /
CCOC(=O)C1=CN(CC(=O)Nc2ccccc2C(F)(F)F)S(=O)(=O)N=C1C | -6.5% | /
Cc1noc([C@@H]2CN(Cc3ccc[nH]3)C[C@H]2CO)n1 | i | /
O=C(Nc1ccc(N2CCOCC2)c(C(=O)O)c1)c1ccc(Br)cc1 | 3.55µM* | 10.9% | NSP2 full ctr=2.91µM*;Furin counter=?;nsP2 NS23 pep=6.51µM*;Papain cs=3.1%;nsP2pro conf qHTS=5.65µM*;HCV NS3 4A cs=1.63µM*
C=CCN1CC[C@]23c4c5ccc(O)c4O[C@H]2[C@@H](O)CC[C@@]3(O)[C@H]1C5 | 8.6% | /
C/C=C(\C)C(=O)OCC1OC(OC2OC(COC(=O)/C(C)=C/C)C(OC3OC(CO)C(OC(=O)/C(C)=C/C)C(OC(=O)/C(C)=C/C)C3O)C(O)C2O)C(O)C(O)C1OC1OC(CO)C(OC(=O)/C(C)=C/C)C(OC(=O)/C(C)=C/C)C1O (stereo not drawn) | -7.2%[5.1 µM] | /
O=[S+]([O-])(Nc1ccc(N2CCNCC2)cc1)c1ccc(NCc2ccc(Cl)cc2O)cc1 | -13.8% | /
CCCCCS(=O)(=O)c1oc(-c2cccs2)nc1S(=O)(=O)c1ccc(C)cc1 | -16.3% | /
N#Cc1ccc(-c2ccc(C3Nc4ccccc4C(=O)N3O)o2)cc1 (stereo not drawn) | 10µM* | 23.1µM* | NSP2 full ctr=0.0%;Furin counter=-14.5%;nsP2 NS23 pep=-11.0%;Papain cs=-16.8%;nsP2pro conf qHTS=?;HCV NS3 4A cs=i
Cc1ccccc1C(=O)Nc1ccc(NC(=O)c2cccs2)cc1 | 18.0% | /
O=C(Nc1ccc2[nH]c(=O)oc2c1)C(=O)N1CCC(Cc2ccc(F)cc2)CC1 | -5.2% | /
C=C[C@]1(C)C[C@H](O)[C@H]2C(=C)C(=O)O[C@@H]2[C@H]1C(=C)CO | ? | ? | NSP2 full ctr=?;Furin counter=-3.7%;nsP2 NS23 pep=-23.1%;Papain cs=-9.9%;nsP2pro conf qHTS=?;HCV NS3 4A cs=i
O=C(NC1CC1)[C@@H]1CN(CCCc2ccccc2)C[C@H]1CO | -14.9% | /
Cc1ccc(-c2cc(C(=O)Nc3ccc(-c4nn[nH]n4)cc3)c3ccccc3n2)cc1C | i | /
Cc1ccccc1C(=O)N1CCc2cc(-c3nc(NC(=O)Cc4ccc5ccccc5c4)sc3C)ccc21 | -0.3% | /
COc1ccnc(NC(=S)N2CCN(c3cc(Cl)cc(Cl)c3)CC2)c1 | i | /
c1nc(NCCc2cnc[nH]2)c2cc(-c3ccoc3)ccc2n1 | 4.2% | /
